Screening data as filed in PubChem.
Peg3 prom inh – Peg3 promoter activity inhibition. HeLa PEG-Prom luciferase reporter, luminescence, overnight. inhibition, % at 20 µM. actives 1.7% (n = 360,000);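 active means inhibition of at least 50% at 20 µM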
CF NFkB inh – cystic fibrosis NF-kB activation inhibition; actives 0.86% (n = 360,000); AID 588850; KKLEB NF-kB-GFP reporter, PAF-induced, GFP fluorescence overnight; inhibition, % at 5 µM;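 active means at least 50% inhibition at 5 µM, scaled per plate between neutral and stimulator controls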;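 further: PAF is a Pseudomonas aeruginosa culture filtrate used as stimulus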
EBV LMP1 NFkB – reduces LMP1-driven NF-kappaB luciferase signal | AID 504558 | actives 0.69% (n = 350,000) | inhibition, % at 12.5 µM | LMP1-induced NF-kappaB luciferase reporter cells, luminescence; in the data active means inhibition above about 41%
KKLEB tox – reduces viability of KKLEB cystic fibrosis airway cells; KKLEB CF airway cells viability, ATPlite luminescence, overnight; active compounds read low; cells stimulated with P. aeruginosa culture filtrate; activity change (cytotoxicity), % at 5 µM; actives 0.36% (n = 360,000); AID 602141;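 active means corrected activity change at or below -50% at 5 µM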
HIF-2a inh – blocks HIF-2a reporter activity. 786-0 RCC cells HIF-2a reporter, luciferase luminescence, overnight. AID 624352. inhibition, % at 18.8 µM. actives 0.72% (n = 360,000);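 active means inhibition of the luminescence signal of 40% or more relative to plate controls, in a single-dose primary screen at 18.75 µM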
TRPM1 prom inh – MITF TRPM1 promoter inhibition in SK-MEL-5 cells; inhibition, % at 12.5 µM; AID 488899; actives 0.83% (n = 330,000); SK-MEL-5 TRPM1 promoter luciferase, 24 h;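 active means mean inhibition across replicates of 60% or more, whatever share of single replicates reaches that level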
Of the large screens only hits and unclear results are named; the others gave an inactive call; ! = not active in a repeat. An excerpt weighted towards active compounds, which were near 3% of everything screened.

CCn1c(CNC(=O)c2ccc(F)cc2)cc2ccccc21	none
CCc1cc(Cl)c(OC)c(C(=O)NC[C@@H]2CCCN2CC)c1O	EBV LMP1 NFkB 71!
O=c1c2cc(NC(=S)NCCCN3CCC(Cc4ccccc4)CC3)ccc2nc2n1CCCCC2	Peg3 prom inh 94
CN(C)CCCN(C(=O)c1ccc(S(=O)(=O)N(C)C)cc1)c1nc2cc3c(cc2s1)OCO3	none
CCCCC(=O)NC(c1ccc(OC)c(OC)c1)c1c(O)ccc2ccccc12 (stereo not drawn)	none
COC1=C(Nc2ccc(C)cc2)C(=O)c2ccccc2C1=O	none
CC[C@@H](C)[C@H](C(CC(=O)N1CCCC1[C@@H](OC)[C@H](C)C(=O)N[C@H](Cc1ccccc1)c1nccs1)OC)N(C)C(=O)[C@H](NC(=O)[C@@H](C(C)C)N(C)C)C(C)C (stereo partly drawn)	CF NFkB inh 62
O=C(O)COc1ccc2occ(C(=O)c3ccccc3)c2c1	none
O=C1N(Cc2ccccc2)CC2(Br)COCOC12O (stereo not drawn)	none
CCN(CC(=O)Nc1ccc(NC(C)=O)cc1)C(=O)c1cc(-c2ccccc2Cl)nc2ccccc12	none (no result: TRPM1 prom inh)
COc1cc(SC)ccc1C(=O)Nc1ccc(Br)cn1	Peg3 prom inh 55, EBV LMP1 NFkB 51, KKLEB tox -85
NC(Cc1ccc(Cl)cc1)c1csc(Nc2ccc(C(=O)c3ccccc3)cc2)n1 (stereo not drawn)	Peg3 prom inh 97.0 (no result: EBV LMP1 NFkB, TRPM1 prom inh)
COc1ccc2c(c1OC)CN(C)CCc1cc3c(cc1C(O)C2)OCO3 (stereo not drawn)	none
COc1cc(/C=C/C(=O)c2cccc([N+](=O)[O-])c2)cc(OC)c1OC	Peg3 prom inh 105.2
COCC(C)N1C(=O)Cc2c1nc(N)c1c(N)nc(N3CCN(c4ccccc4F)CC3)c(C#N)c21 (stereo not drawn)	Peg3 prom inh 55
O=C(NCc1ccccc1)C1c2ccccc2OCC(=O)N1CC(F)(F)F (stereo not drawn)	none (no result: Peg3 prom inh, CF NFkB inh, EBV LMP1 NFkB, KKLEB tox, TRPM1 prom inh)
COc1ccccc1C(CNC(=O)CCNS(=O)(=O)c1ccc(Br)cc1)N1CCCC1 (stereo not drawn)	none
CC(=O)Nc1ccccc1NC(=O)c1ccccc1	none
CCOc1ccc(Br)cc1/C(C)=N\NC1=NCCN1	EBV LMP1 NFkB 80
Cc1cccc(NC(=O)/C(C#N)=C/c2cn(CC(=O)NCc3ccco3)c3ccccc23)c1	Peg3 prom inh 60, CF NFkB inh 60, KKLEB tox -63
COc1ccc([C@H]2N[C@]3(CCCN(Cc4ccco4)C3=O)[C@H]3C(=O)N(Cc4ccccc4)C(=O)[C@@H]23)cc1	EBV LMP1 NFkB 46 (no result: TRPM1 prom inh)
Cc1ccc(C(=O)NC(=C(Cl)Cl)S(=O)(=O)c2ccc(Cl)cc2)cc1	Peg3 prom inh 58.0
COCC(=O)Oc1cc(-c2ccc(C)cc2C)c(OC(=O)COC)c(-c2ccc(C)cc2C)c1	none (no result: TRPM1 prom inh)
CCOC(=O)CC/C(C)=N\N=C1\SC(CC(=O)O)C(=O)N1c1ccccc1 (stereo not drawn)	EBV LMP1 NFkB 44.1
Cc1ccc(-c2nc(Nc3cccc(O)c3)c3ccccc3n2)cc1	none
CC(=O)C1=C(c2ccc(Br)cc2)C(=O)c2ccccc2C1=O	Peg3 prom inh 96, CF NFkB inh 81, EBV LMP1 NFkB 92, TRPM1 prom inh 84
COc1ccc(-c2cc(=O)c3cc(OC)ccc3o2)cc1	KKLEB tox -51.1
O=C1OC(Cc2ccccc2)(c2ccccc2)c2ccccc21 (stereo not drawn)	none (no result: TRPM1 prom inh)
OCCN=c1cc(-c2ccccc2)oc2ccc(Cl)cc12	none
Cc1cc(C)n2nc(SCC(=O)NC3(C#N)CCCCC3)nc2n1	none (no result: TRPM1 prom inh)
Cc1nn(CC(=O)Nc2ccc3c(c2)OCO3)c(C)c1Cl	none
O=C(Nc1ccccc1)c1cn2ccccc2n1	EBV LMP1 NFkB 42
O=C(NC(=S)NCc1ccccc1)c1ccccc1	TRPM1 prom inh 104.3
CCN(C(=O)COC(=O)C1CCC(C(C)(C)C)CC1)c1c(N)n(Cc2ccccc2)c(=O)[nH]c1=O (stereo not drawn)	none
